From PubChem BioAssay (NCI)
The panel holds about 79,000 compounds, 15% with a hit somewhere; the sample as a whole holds those more often. Active and inactive are the calls of the source. Cut-off read from the data, not from the text of the source: active = growth inhibition above about 70%; inactive = the rest.

Legend:
[1] = NCI Yeast Anticancer Drug Screen. Data for the wt1 strain (AID 149);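 note: 0% = growth of vehicle-treated wt1 cultures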; details: S. cerevisiae wt1 strain (SPY 50644) growth inhibition, stronger effect = higher value
In short: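 The wt1 strain was treated with compounds, and growth was compared with vehicle-treated cultures to give inhibition.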

[2] = NCI Yeast Anticancer Drug Screen. Data for the rad50EPP+ strain (AID 151);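 note: 0% = growth of vehicle-treated control cultures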; details: S. cerevisiae rad50 mutant strain, stronger effect = higher value
In short: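 One strain with a rad50 alteration (rad50EPP+) was compound-treated, its growth then compared to that of vehicle controls.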

[3] = NCI Yeast Anticancer Drug Screen. Data for the mgt1 strain (AID 153); details: S. cerevisiae mgt1 mutant growth inhibition, stronger effect = higher value
In short: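 After exposure of the mgt1 yeast mutant to compound, growth was measured and reported as inhibition compared with vehicle controls.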

[4] = NCI Yeast Anticancer Drug Screen. Data for the rad50 strain (AID 155);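 note: 0% = growth of vehicle-only cultures of the same strain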; details: S. cerevisiae rad50 strain growth inhibition, stronger effect = higher value
In short: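 Cells are treated with compound, grown, and their growth is then scored against vehicle-only cultures of the same repair-deficient yeast strain.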

[5] = NCI Yeast Anticancer Drug Screen. Data for the mec2-1 strain (AID 157); details: S. cerevisiae mec2-1 strain, stronger effect = higher value
In short: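 Test agents were screened against the mec2-1 yeast strain, with defined DNA repair or cell cycle alteration. Growth was scored as inhibition against vehicle-only controls.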

[6] = NCI Yeast Anticancer Drug Screen. Data for the rad14 strain (AID 159);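 note: 0% = growth of vehicle-treated control cultures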; details: S. cerevisiae rad14 strain growth inhibition, stronger effect = higher value
In short: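 Readout: yeast growth inhibition, referenced to vehicle-only cultures. Strain bears a defined alteration in DNA damage repair.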

[7] = NCI Yeast Anticancer Drug Screen. Data for the sgs1 mgt1 strain (AID 161);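 note: 0% = growth of cultures given vehicle only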; details: S. cerevisiae sgs1 mgt1 strain, stronger effect = higher value
In short: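 Mutant yeast exposed to compound; growth scored against vehicle-only wells.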

[8] = NCI Yeast Anticancer Drug Screen. Data for the CLN2oe strain (AID 163);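 note: 0% = growth of vehicle-only control cultures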; details: S. cerevisiae CLN2oe strain, stronger effect = higher value
In short: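 Here, growth inhibition in a cell-cycle-altered yeast strain after compound exposure was quantified against vehicle control growth.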

[9] = NCI Yeast Anticancer Drug Screen. Data for the cln2 rad14 strain (AID 165);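 note: 0% = growth equal to vehicle treated cultures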; details: S. cerevisiae cln2 rad14 strain, stronger effect = higher value
In short: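 Growth of compound-exposed yeast (cln2 rad14 genotype) measured and expressed as inhibition relative to vehicle.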

[10] = NCI Yeast Anticancer Drug Screen. Data for the bub3 strain (AID 167); details: S. cerevisiae bub3 mutant strain, stronger effect = higher value
In short: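 Part of a panel of yeast mutants defective in DNA damage repair or cell cycle regulation. Each strain is grown with compound, and inhibition is calculated relative to solvent-treated cultures.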

[11] = NCI Yeast Anticancer Drug Screen. Data for the wt2 strain (AID 169);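 note: 0% = growth of vehicle-treated yeast cultures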; details: S. cerevisiae wt2 strain growth inhibition, stronger effect = higher value
In short: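 Genetically defined yeast strains from a DNA-repair/cell-cycle panel were used. Compound-exposed yeast growth was measured, and the inhibition was calculated relative to vehicle treatment.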

[12] = NCI Yeast Anticancer Drug Screen. Data for the mlh1 strain (AID 171);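 note: 0% = growth of vehicle-treated control cultures of the same strain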; details: S. cerevisiae mlh1 strain growth inhibition, stronger effect = higher value
In short: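 Here the genetically defined yeast mutant is grown with each compound, and the extent to which its growth falls below that of vehicle-exposed cells is reported.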

[13] = NCI Yeast Anticancer Drug Screen. Data for the sgs1 strain (AID 173);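 note: 0% = growth of vehicle-only control cultures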; details: S. cerevisiae sgs1 mutant, stronger effect = higher value
In short: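 Relative growth inhibition, referenced to vehicle, was determined in a yeast strain with a defined alteration affecting DNA damage repair or cell cycle control after compound exposure.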

[14] = NCI Yeast Anticancer Drug Screen. Data for the mlh1 rad18 strain (AID 175); details: S. cerevisiae mlh1 rad18 strain growth inhibition, stronger effect = higher value
In short: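 In this whole-cell yeast screen, a strain with altered DNA damage repair is challenged with compound, and its growth is measured against matched vehicle-treated controls.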

[15] = NCI Yeast Anticancer Drug Screen. Data for the rad18 strain (AID 177); details: S. cerevisiae rad18 mutant growth inhibition, stronger effect = higher value
In short: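 Screen uses a yeast strain with a defined lesion in DNA damage repair; compound effect is read as loss of growth compared to untreated vehicle cultures.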

[16] = at 5.0 µM (retest, dose inferred, filed as 0.5)
[17] = at 50.0 µM (retest, dose inferred, filed as 5.0)

Measured: growth inhibition

CC1=NN(C(=O)CC(=O)N(C(=O)c2ccccc2)c2ccc(Cl)cc2)C(=O)C1N=Nc1ccc([N+](=O)[O-])cc1 (stereo unspecified)
active: [3]; at 100.0 µM 71% | [4]; at 33.0 µM 74% | [4]; [17] 89% | [4]; at 50.0 µM 84.5% | [4]; at 100.0 µM 74% | [5]; at 50.0 µM 83.6% | [7]; at 50.0 µM 77.7% | [8]; at 33.0 µM 75% | [8]; at 100.0 µM 77% | [10]; at 50.0 µM 85% | [10]; at 100.0 µM 71% | [11]; at 33.0 µM 87% | [11]; at 100.0 µM 82% | [14]; [17] 75% | [14]; at 50.0 µM 81% | [15]; at 33.0 µM 85% | [15]; at 100.0 µM 84%
inactive: [1]; at 1.2 µM -43% | [1]; at 3.7 µM -1% | [1]; at 11.0 µM 10% | [1]; at 33.0 µM 26% | [1]; at 100.0 µM 37% | [2]; at 1.2 µM 6% | [2]; at 3.7 µM 26% | [2]; at 11.0 µM 39% | [2]; at 33.0 µM 41% | [2]; at 100.0 µM 32% | [3]; at 1.2 µM 0% | [3]; at 3.7 µM 7% | [3]; at 11.0 µM 35% | [3]; at 33.0 µM 62% | [4]; at 1.2 µM -3% | [4]; at 3.7 µM 8% | [4]; [16] 41% | [4]; at 11.0 µM 50% | [5]; at 1.2 µM -3% | [5]; at 3.7 µM 8% | [5]; [16] 8% | [5]; at 11.0 µM 41% | [5]; at 33.0 µM 67% | [5]; [17] 56% | [5]; at 100.0 µM 68% | [6]; at 1.2 µM -1% | [6]; at 3.7 µM 7% | [6]; at 11.0 µM 23% | [6]; at 33.0 µM 44% | [6]; at 100.0 µM 53% | [7]; [16] -1% | [7]; [17] 49% | [8]; at 1.2 µM -11% | [8]; at 3.7 µM 6% | [8]; at 11.0 µM 48% | [9]; [16] 63% | [9]; [17] 66% | [9]; at 50.0 µM 55.8% | [10]; at 1.2 µM -5% | [10]; at 3.7 µM -6% | [10]; [16] 4% | [10]; at 11.0 µM 30% | [10]; at 33.0 µM 63% | [10]; [17] 67% | [11]; at 1.2 µM -4% | [11]; at 3.7 µM 7% | [11]; at 11.0 µM 64% | [12]; at 1.2 µM 0% | [12]; at 3.7 µM 8% | [12]; at 11.0 µM 36% | [12]; at 33.0 µM 59% | [12]; at 100.0 µM 69% | [13]; at 1.2 µM 0% | [13]; at 3.7 µM 14% | [13]; at 11.0 µM 46% | [13]; at 33.0 µM 68% | [13]; at 100.0 µM 69% | [14]; [16] 24% | [15]; at 1.2 µM 4% | [15]; at 3.7 µM 11% | [15]; at 11.0 µM 62%

CCN(CC)CCSc1c2ccccc2nc2cc(NCC(=O)Nc3ccccc3-c3ccccc3NC(=O)CNc3ccc4c(SCCN(CC)CC)c5ccccc5nc4c3)ccc12
inactive: [1]; at 1.2 µM -21% | [1]; at 3.7 µM -16% | [1]; at 11.0 µM -25% | [1]; at 33.0 µM 23% | [2]; at 1.2 µM 9% | [2]; at 3.7 µM 10% | [2]; at 11.0 µM -8% | [2]; at 33.0 µM 38% | [3]; at 1.2 µM 9% | [3]; at 3.7 µM 17% | [3]; at 11.0 µM 19% | [4]; at 1.2 µM 13% | [4]; at 3.7 µM 15% | [4]; [16] 23% | [4]; at 11.0 µM 15% | [5]; at 1.2 µM 23% | [5]; at 3.7 µM 22% | [5]; [16] 20% | [5]; at 11.0 µM 16% | [6]; at 1.2 µM -14% | [6]; at 3.7 µM -15% | [6]; at 11.0 µM -12% | [7]; [16] 21% | [8]; at 1.2 µM 2% | [8]; at 3.7 µM 7% | [8]; at 11.0 µM 11% | [8]; at 33.0 µM 44% | [9]; [16] 15% | [9]; [17] 13% | [9]; at 50.0 µM 41% | [10]; at 1.2 µM 36% | [10]; at 3.7 µM 30% | [10]; [16] 27% | [10]; at 11.0 µM 31% | [11]; at 1.2 µM -5% | [11]; at 3.7 µM -3% | [11]; at 11.0 µM 2% | [11]; at 33.0 µM 48% | [12]; at 1.2 µM -12% | [12]; at 3.7 µM -7% | [12]; at 11.0 µM -5% | [13]; at 1.2 µM -14% | [13]; at 3.7 µM -18% | [13]; at 11.0 µM -22% | [13]; at 33.0 µM 63% | [14]; [16] 42% | [15]; at 1.2 µM 16% | [15]; at 3.7 µM 12% | [15]; at 11.0 µM 11% | [15]; at 33.0 µM 69%
active: [1]; at 100.0 µM 96% | [2]; at 100.0 µM 89% | [3]; at 33.0 µM 85% | [3]; at 100.0 µM 97% | [4]; at 33.0 µM 75% | [4]; [17] 96% | [4]; at 50.0 µM 89.5% | [4]; at 100.0 µM 95% | [5]; at 33.0 µM 91% | [5]; [17] 98% | [5]; at 50.0 µM 89.5% | [5]; at 100.0 µM 97% | [6]; at 33.0 µM 74% | [6]; at 100.0 µM 96% | [7]; [17] 97% | [7]; at 50.0 µM 89.2% | [8]; at 100.0 µM 96% | [10]; at 33.0 µM 92% | [10]; [17] 89% | [10]; at 50.0 µM 90.5% | [10]; at 100.0 µM 98% | [11]; at 100.0 µM 96% | [12]; at 33.0 µM 80% | [12]; at 100.0 µM 96% | [13]; at 100.0 µM 96% | [14]; [17] 98% | [14]; at 50.0 µM 89% | [15]; at 100.0 µM 97%

COc1ccc(/C=C2\S/C(=N/Nc3nc(-c4ccccc4)cs3)NC2=O)cc1OC
inactive: [1]; at 1.2 µM 50% | [2]; at 1.2 µM 29% | [2]; at 3.7 µM 63% | [4]; at 1.2 µM 59% | [4]; [16] -4% | [5]; [16] -8%
active: [1]; at 3.7 µM 90% | [1]; at 11.0 µM 97% | [1]; at 33.0 µM 96% | [1]; at 100.0 µM 95% | [2]; at 11.0 µM 93% | [2]; at 33.0 µM 97% | [2]; at 100.0 µM 97% | [3]; at 1.2 µM 92% | [3]; at 3.7 µM 97% | [3]; at 11.0 µM 98% | [3]; at 33.0 µM 97% | [3]; at 100.0 µM 93% | [4]; at 3.7 µM 87% | [4]; at 11.0 µM 96% | [4]; at 33.0 µM 97% | [4]; [17] 93% | [4]; at 50.0 µM 95.2% | [4]; at 100.0 µM 93% | [5]; at 1.2 µM 82% | [5]; at 3.7 µM 88% | [5]; at 11.0 µM 96% | [5]; at 33.0 µM 97% | [5]; [17] 87% | [5]; at 50.0 µM 95.5%
